Experimental data reported in PubChem BioAssay (NCI).
The panel holds about 83,000 compounds, 20% with a hit somewhere; the sample as a whole holds those more often.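 Interpretation: 100, growth as untreated; towards 0, rising growth inhibition; 0, no net growth; 0 to -100, cell death. Compounds scoring below 10 were considered active.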

Assays:
Assay in all cases: NCI-60 one-dose screen, 48 h (100 = growth as untreated, 0 = no growth, -100 = all killed)
Conditions in all cases: 10 µM unless noted
OVCAR-5 ovarian = system: OVCAR-5 ovarian
OVCAR-4 ovarian = system: OVCAR-4 ovarian
IGROV1 ovarian = system: IGROV1 ovarian
NCI/ADR-RES ovarian = system: NCI/ADR-RES ovarian
BT-549 breast = system: BT-549 breast
MDA-MB-435 melanoma = system: MDA-MB-435 melanoma
HCT-116 colon = system: HCT-116 colon
HCC-2998 colon = system: HCC-2998 colon
OVCAR-8 ovarian = system: OVCAR-8 ovarian
SK-OV-3 ovarian = system: SK-OV-3 ovarian
OVCAR-3 ovarian = system: OVCAR-3 ovarian
HS 578T breast = system: HS 578T breast
T-47D breast = system: T-47D breast
SW-620 colon = system: SW-620 colon
MCF7 breast = system: MCF7 breast
KM12 colon = system: KM12 colon

Measured: growth

C=C1CCC2C3(C)COC(c4ccccc4)OC3CCC2(C)C1C/C=C1/C(=O)OCC1O (stereo not given)
inactive: OVCAR-5 ovarian 117% | OVCAR-4 ovarian 66.6% | IGROV1 ovarian 59.2% | NCI/ADR-RES ovarian 51.5% | BT-549 breast 56.5% | MDA-MB-435 melanoma 72.8% | HCT-116 colon 38.6% | HCC-2998 colon 94.1%

COc1cc2c(cc1OC)C(Cc1cc(OC)c(OC)cc1[N+](=O)[O-])=NCC2
inactive: OVCAR-8 ovarian 98% | OVCAR-5 ovarian 73.6% | OVCAR-4 ovarian 91.6% | SK-OV-3 ovarian 89.8% | IGROV1 ovarian 98.1% | OVCAR-3 ovarian 95.4% | HS 578T breast 87.8% | NCI/ADR-RES ovarian 81.8% | T-47D breast 78.5% | BT-549 breast 56.6% | MDA-MB-435 melanoma 90.9% | SW-620 colon 82% | MCF7 breast 94% | HCT-116 colon 62.2% | HCC-2998 colon 89.5% | KM12 colon 88%

OCCN1CCN(CC/C=C2/c3ccccc3Sc3ccc(C(F)(F)F)cc32)CC1
inactive: OVCAR-8 ovarian 88.5% | OVCAR-5 ovarian 82.4% | OVCAR-4 ovarian 66.5% | SK-OV-3 ovarian 73.1% | IGROV1 ovarian 55.8% | OVCAR-3 ovarian 80% | HS 578T breast 67.7% | NCI/ADR-RES ovarian 76.1% | T-47D breast 62.5% | BT-549 breast 75.2% | MDA-MB-435 melanoma 35.2% | SW-620 colon 83.5% | MCF7 breast 56.6% | HCT-116 colon 41.5% | HCC-2998 colon 21.4% | KM12 colon 63.4%
